D1 ag: Allosteric Agonists of the Human D1 Dopamine Receptor: qHTS | D(1A) dopamine receptor (Homo sapiens), P21728 | HEK293 T-REx D1 cells, calcium flux, agonist mode | activation, % at 2 µM | actives 1% (n = 360,000) | AID 504660, 2011; note: 0% is about no effect
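Agonism was scored from calcium flux recorded over 180 s (1 read/s) after pintool compound addition, following a 10-cycle baseline. Cells were inducible force-coupled HEK293 TREx D1, plated overnight at 30 C and loaded with no-wash calcium dye.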
TRHR agonist: qHTS for Small Molecule Agonists and Allosteric Enhancers of Human TRH Receptor: Primary Screen for Agonists | Thyrotropin-releasing hormone receptor (Homo sapiens), P34981 | TRHR cells, calcium flux fluo-8, FDSS agonist mode | actives 0.18% (n = 360,000) | activation, % at 2 µM; note: 0% is about no effect
Target sequence (P34981 whole entry, looked up): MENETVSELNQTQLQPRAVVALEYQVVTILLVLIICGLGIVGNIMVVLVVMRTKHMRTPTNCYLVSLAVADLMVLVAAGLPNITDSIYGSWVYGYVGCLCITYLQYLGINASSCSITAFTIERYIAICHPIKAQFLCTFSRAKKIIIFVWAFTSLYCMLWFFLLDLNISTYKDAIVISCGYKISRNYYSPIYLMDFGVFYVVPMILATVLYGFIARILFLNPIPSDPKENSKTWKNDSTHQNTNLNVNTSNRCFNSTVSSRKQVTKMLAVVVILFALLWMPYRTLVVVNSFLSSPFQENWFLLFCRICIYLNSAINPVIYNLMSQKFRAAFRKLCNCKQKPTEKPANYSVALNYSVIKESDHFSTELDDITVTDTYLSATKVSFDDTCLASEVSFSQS
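Fluo-8-loaded TRHR cells; 10 s baseline, compound added, kinetic Ca2+ fluorescence read 1/s, agonist mode.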
D1 PAM: Potentiators of Human D1 Dopamine Receptor: qHTS; D(1A) dopamine receptor (Homo sapiens), P21728; HEK293 TREx D1 cells, calcium flux, dopamine EC20 potentiation; potentiation, % at 10 µM; actives 0.036% (n = 360,000); in the data active = potentiation above about 30%; note: 0% is about no effect
D1 antagonist: Antagonist of Human D 1 Dopamine Receptor: qHTS; HEK293 TREx D1 cells, calcium flux, dopamine EC80; hits give low values; actives 3.2% (n = 360,000); activity change, negative = inhibition, % at 10 µM; D(1A) dopamine receptor (Homo sapiens), P21728; in the data active = activity change below about -30%; note: % is set by controls: 0 for no effect and ±100 for the full control effect
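Compound effects on dopamine-evoked calcium signalling were measured in tetracycline-induced HEK293 Trex D1 cells. Dopamine at EC80 followed a 180 s compound pre-read, and fluorescence was tracked kinetically for 180 s more.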
TRHR PAM: qHTS for Small Molecule Agonists and Allosteric Enhancers of Human TRH Receptor: Primary Screen for Enhancers; Thyrotropin-releasing hormone receptor (Homo sapiens), P34981; TRHR cells, fluo-8 calcium fluorescence, EC20 TRH enhancement; enhancement, % at 2 µM; actives 0.66% (n = 360,000); AID 493056, 2011; in the data active = enhancement above about 30%; note: 0% is about no effect
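Enhancer read-out: after compound pinning and an initial kinetic agonist-mode read, an EC20 of TRH (10 nM final) was injected and fluo-8 calcium signal (Ex 480/Em 530) followed at 1 s/cycle for 100 cycles in TRHR-expressing cells.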
The depositor's hits bear a star; ! = not active in a repeat. The list is not random: actives were taken first. Their share in the collection is about 4.6%. Cut-off read from the data, not from the text of the source, unless noted: active = activation above about 30%; inactive = the rest.

What do the screens show for `Cc1ccc(CCNC(=O)c2cccc(Nc3nc4ccccc4nc3-n3nc(C)cc3C)c2)cc1`?
D1 ag: 1; TRHR agonist: 1; D1 PAM: -3; D1 antagonist: -5; TRHR PAM: 2

What do the screens show for `O=C(c1ccc(Br)cc1)N1CCCC1`?
D1 ag: 1; TRHR agonist: 0; D1 PAM: -2; D1 antagonist: -2; TRHR PAM: -4

What do the screens show for `Cc1nc2ccc([N+](=O)[O-])cc2c(=O)n1Cc1ccc(F)cc1`?
D1 ag: 7; TRHR agonist: 0; D1 PAM: -5; D1 antagonist: -32*; TRHR PAM: -14

How did COc1ccc(-n2c(O)c(/C=N/NS(=O)(=O)c3cc(C)ccc3C)c3ccccc3c2=O)cc1OC do in these assays?
D1 ag: 69*; TRHR agonist: 72*; D1 PAM: -3; D1 antagonist: -4; TRHR PAM: 8

Results for Cc1ccccc1CN1C(=O)c2ccccc2S(=O)c2ccc(C(=O)NC3CCC(C)CC3)cc21 (configuration not stated) ?
D1 ag: 5; TRHR agonist: 0; D1 PAM: 4; D1 antagonist: 2; TRHR PAM: 0

Results for Cc1occc1C(=O)N/N=C/c1cnn(C)c1C ?
D1 ag: 1; TRHR agonist: 0; D1 PAM: -13; D1 antagonist: -40*; TRHR PAM: -4

How did Cc1ccc(N=C2NC(=O)/C(=C/C=C/c3ccco3)S2)cc1 do in these assays?
D1 ag: 2; TRHR agonist: 0; D1 PAM: -5; D1 antagonist: -7; TRHR PAM: 8

What do the screens show for `CC(=O)c1c(C)[nH]c(C(=O)Nc2ccc(Cl)c(S(=O)(=O)N(C)C)c2)c1C`?
D1 ag: 9; TRHR agonist: 2; D1 PAM: -19; D1 antagonist: -50*; TRHR PAM: 2

What do the screens show for `CCCCNC(=O)c1ccc2c(c1)NC(=O)C(CS(=O)(=O)Cc1cccc(C)c1)N2` (configuration not stated)?
D1 ag: 8; TRHR agonist: 2; D1 PAM: -4; D1 antagonist: -10; TRHR PAM: -6

How did CCOc1ccc(NC(=O)NCc2cccn2C)cc1 do in these assays?
D1 ag: 0; TRHR agonist: 0; D1 PAM: -6; D1 antagonist: -42*; TRHR PAM: -8

What do the screens show for `Cc1cccc(C)c1NC(=O)N1CCCCCCC1`?
D1 ag: 1; TRHR agonist: 0; D1 PAM: -2; D1 antagonist: 6; TRHR PAM: 39*

How did COc1cc(OC)cc(-c2nc3n(n2)C(c2ccccc2F)C(C(=O)Nc2cccnc2)=C(C)N3)c1 (configuration not stated) do in these assays?
D1 ag: 2; TRHR agonist: 1; D1 PAM: -2; D1 antagonist: 2; TRHR PAM: 6

Results for Cc1c(NS(=O)(=O)c2ccc3c(c2)CCN3C(=O)C2CC2)c(=O)n(-c2ccccc2)n1C ?
D1 ag: 0; TRHR agonist: -1; D1 PAM: -2; D1 antagonist: -35*; TRHR PAM: -2

Results for CCCCNC(=O)CCCN1C(=O)CCn2nc(-c3cccn3C)cc21 ?
D1 ag: 0; TRHR agonist: 0; D1 PAM: 0; D1 antagonist: -1; TRHR PAM: 2

What do the screens show for `O=C(NC1CC1)C1=C[C@@H](c2coc3ccccc3c2=O)C[C@@H](OCc2ccc(CO)cc2)O1`?
D1 ag: 34*; TRHR agonist: 0; D1 PAM: 5; D1 antagonist: 4; TRHR PAM: 0

How did Cc1cc2c(s1)c1cnn(Cc3ccc(C(F)(F)F)cc3)c(=O)c1n2C do in these assays?
D1 ag: 2; TRHR agonist: 0; D1 PAM: -7; D1 antagonist: 13; TRHR PAM: -1

Results for Cc1cccc(NC(=O)NC2CCCc3ccccc32)c1 (configuration not stated) ?
D1 ag: 2; TRHR agonist: 0; D1 PAM: 0; D1 antagonist: -44*; TRHR PAM: -8

What do the screens show for `Cn1c2ccccc2c2c(C(=O)N3CCN(c4cccc(Cl)c4)CC3)cn(C3CCCCC3)c(=O)c21`?
D1 ag: 8; TRHR agonist: 1; D1 PAM: -2; D1 antagonist: 0; TRHR PAM: 15

Results for COc1cccc(CNCc2ccccn2)c1OC ?
D1 ag: 3; TRHR agonist: 1; D1 PAM: -11; D1 antagonist: -23; TRHR PAM: -8

What do the screens show for `CCOC(=O)c1ccc(NC(=S)N2CCSC2c2ccc(Cl)cc2)cc1` (configuration not stated)?
D1 ag: 31*; TRHR agonist: 5; D1 PAM: -8; D1 antagonist: -12; TRHR PAM: 0

What do the screens show for `Cc1cccc(OCC(O)Cn2c(=N)n(Cc3ccccc3)c3ccccc32)c1` (configuration not stated)?
D1 ag: 68*; TRHR agonist: 2; D1 PAM: -4; D1 antagonist: -3; TRHR PAM: 0

What do the screens show for `O=C(CSc1nc2ccccc2n1CC(=O)N1CCOCC1)N1CCCC1`?
D1 ag: -1; TRHR agonist: -1; D1 PAM: 0; D1 antagonist: -32*; TRHR PAM: 2

How did COc1cccc(NC(=O)CSc2nccn2Cc2ccc3c(c2)OCO3)c1 do in these assays?
D1 ag: 2; TRHR agonist: 0; D1 PAM: -2; D1 antagonist: -12; TRHR PAM: -6

What do the screens show for `CN(C)S(=O)(=O)N1CCC(Oc2cccc(C(=O)NC3CCCCCC3)c2)CC1`?
D1 ag: 14; TRHR agonist: 0; D1 PAM: -7; D1 antagonist: -32*; TRHR PAM: -3

Results for CC(C)(c1ccccc1)c1ccc(OCC(O)CN2CCCC2)cc1 (configuration not stated) ?
D1 ag: 25; TRHR agonist: 3; D1 PAM: -7; D1 antagonist: -24; TRHR PAM: 2
